Data from PubChem BioAssay AID1259417 (TB Discovery Research, Infectious Disease Research Institute, 2018).
Hit rate of the full screen: of about 1,100 compounds, about 760 (69%) were called active. The rule behind the calls is not given here. The set was probably picked from earlier hits. Some of the results follow.

Test: M. tuberculosis growth inhibition, HTS (AID 1259417);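 note: bacteria grown with compound for 5 days at 37 °C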
Conditions: stronger effect = higher value, concentration not given here
[1] = M. tuberculosis DsRed fluorescence growth inhibition
[2] = M. tuberculosis growth inhibition

Compound | inhibition [1] | inhibition [2]
CCOc1ccc(Nc2nc(NCc3ccco3)c3ccccc3n2)cc1 | 65.7% (active) | 78.4%
CCOC(=O)c1cnc(-n2nc(C)cc2C)nc1NCCc1ccccc1 | 101% (active) | 101%
COc1cccc(OCC(=O)c2ccc(Br)cc2)c1 | -3.18% (inactive) | -10.7%
CCOC(=O)COc1ccc2ccccc2c1C=C(C)[N+](=O)[O-] | 24% (inactive) | 10.8%
COc1cccc(C(=O)Nc2nnc(-c3ccc(Cl)cc3)o2)c1 | 35.6% (active) | 70.5%
CCCC(=O)Nc1cccc(-c2nc3ccccc3c(=O)o2)c1 | 29.1% (active) | 52%
COC(=O)C(C)Sc1nnc(-c2ccc(Br)cc2)o1 (stereo unspecified) | 71.1% (active) | 95.8%
O=C(CCc1ccccc1)Nc1nnc(-c2ccc(Cl)s2)o1 | 10% (inactive) | 26.7%
COC(=O)c1c(-c2ccc(Cl)cc2)csc1NC(=O)c1c(F)c(F)c(F)c(F)c1F | 91.1% (active) | 87.2%
CCOC(=O)c1c(NC(=O)c2cccc([N+](=O)[O-])c2)sc(CC)c1-c1ccccc1 | 4.19% (inactive) | -29.7%
Cc1ccc(-c2nnc(NC(=O)c3ccccc3Br)o2)c(C)c1 | 6.55% (inactive) | 19.3%
Fc1cccc2sc(Nc3nc(-c4ccccn4)cs3)nc12 | 99.5% (active) | 101%
O=C(OCC#CCSc1nnc(-c2ccc([N+](=O)[O-])cc2)o1)c1cccs1 | 65.7% (active) | 72.9%
Cc1ccc(C)c(C(=O)Nc2nnc(-c3cc(C)ccc3C)o2)c1 | 87.9% (active) | 74.7%
Oc1ccc(CNc2ccccc2O)cc1 | 98.3% (active) | 97.3%
CCN1CCN(c2ccc(NC(=O)CC34CC5CC(CC(C5)C3)C4)cc2Cl)CC1 | 32.7% (active) | 46.9%
Brc1ccc(Nc2nc(-c3ccccn3)cs2)cc1 | 91% (active) | 94.1%
COC(=O)CSc1cc(SCC(=O)OC)c(C#N)c(SCC(=O)OC)c1 | 28.8% (inactive) | 23.9%
N#CC(=CNc1ccccc1)c1nc2ccccc2[nH]1 | 34.4% (active) | 48.7%
CC(C)Cc1cc(C(=O)Nc2c(F)cc(F)cc2Br)no1 | 22.3% (active) | 57.6%
COc1nc(SC)nc2sc3c(c12)CCC3 | 98.3% (active) | 99.3%
Cc1cc(Nc2cccc(Cl)c2)nc(NCc2ccccc2)n1 | 96.8% (active) | 90.6%

Compound | inhibition [1] | inhibition [2]
CC(C)OC(=O)CSc1nnc(-c2ccc(N(C)C)cc2)o1 | 81.3% (active) | 91.9%
COc1ccc(Cc2nnc(SCC(=O)NCCc3ccccc3)o2)cc1 | 98% (active) | 96.2%
O=c1c2ccccc2[nH]c(=S)n1CCCN1CCN(c2cccc(Cl)c2)CC1 | 14.1% (inactive) | -11.2%
CC(=NNc1nc(=O)[nH]nc1C)c1ccccc1O | 98.6% (active) | 98.8%
COC(=O)COc1ccc(NC(=O)c2ccccc2Br)cc1 | 76.3% (active) | 91.1%
O=C(Cn1nc(CNc2ccc(Cl)cc2)[n+]2c1CCCCC2)c1ccc(Br)cc1 | 92.9% (active) | 94.4%
CC(C)(C)NCCCCOc1ccc(Cl)cc1C(C)(C)C | 59% (active) | 43.9%
CC12CC3CC(C)(C1)CC(C(=O)Nc1nc4ccccc4s1)(C3)C2 | 98.3% (active) | 97.6%
Cc1ccc2sc(NNC(=O)c3cc4ccccc4oc3=O)nc2c1C | 3.35% (active) | 33.4%
Cc1cc(OCCCCn2ccnc2)cc(C(C)C)c1 | 100% (active) | 100%
CCOC(=O)CSc1ncnc2c1cnn2-c1ccccc1 | 13.4% (active) | 70.7%
CCOC(=O)CSc1nc(C#N)c(SCC(=O)OCC)s1 | 31.4% (active) | 80.2%
C=CCSc1nnc(-c2ccc([N+](=O)[O-])cc2)o1 | 99.2% (active) | 99.1%
Cc1ccccc1OC(=O)c1sc2ccccc2c1Cl | 25.5% (active) | 64.7%
CCOC(=O)CSc1ccc(-c2nc3cc(C)c(C)cc3[nH]2)cn1 | 94.3% (active) | 96%
COC(=O)c1ccc(OCC(=O)Nc2ccccc2F)cc1 | 14.1% (active) | 74.2%
Cc1ccc(C)c(-c2nnc(NC(=O)C3=COCCO3)o2)c1 | -4.83% (inactive) | -2.72%
Brc1ccc2ncnc(Nc3ccc(N4CCCC4)cc3)c2c1 | 100% (active) | 99.7%
Cc1cc(C(C)(C)C)ccc1OCCCCn1ccnc1 | 99.4% (active) | 99.7%
CCOC(=O)c1sc(NC(=O)c2c(F)c(F)c(F)c(F)c2F)c(C(=O)OCC)c1C | 93.8% (active) | 88.9%
Cc1ccc(Nc2nc(N3CCN(C)CC3)nc(N)c2[N+](=O)[O-])cc1C | 61.4% (active) | 61.7%
Oc1ccc(CSc2ccccc2)c2cccnc12 | 29% (active) | 45.1%

Compound | inhibition [1] | inhibition [2]
Cc1ccc(C(=O)Nc2sc3c(c2C(N)=O)CCC(C(C)(C)C)C3)c(C)c1 (stereo unspecified) | -2.03% (inactive) | -11.7%
COc1ccc(CCNc2nc(-c3ccccn3)cs2)cc1OC | 89.5% (active) | 78%
c1ccc(C2=Nc3ccccc3OC2)cc1 | 97.6% (active) | 97.5%
Cc1nn(-c2nc3ccccc3[nH]2)c(N)c1-c1ccccc1 | 50.6% (active) | 84.2%
CC(Oc1ccc(C(=O)NC2CCCCC2)cc1)C(=O)OCc1ccccc1Cl (stereo unspecified) | 51% (active) | 69.4%
CCOc1ccc2c3c(c(=O)oc2c1OCC)CCCC3 | 31.8% (active) | 41.4%
Cc1cc(Cl)ccc1NC(=O)CCc1ccc(S(=O)(=O)NC(C)C)cc1 | 94.8% (active) | 83.1%
O=[n+]1c2ccccc2n([O-])c2ccccc21 | 98.3% (active) | 98.8%
CCc1cccc2c(C(=O)COC(=O)c3ccc([N+](=O)[O-])s3)c[nH]c12 | 91.9% (active) | 95.3%
O=C(Nc1nc(-c2ccccc2)c(-c2ccccc2)o1)c1ccc(F)cc1 | 93.6% (active) | 93.3%
NC(=O)C1CCN(C2=NC(=O)C(=Cc3ccc(Cl)cc3Cl)S2)CC1 | 100% (active) | 99.1%
CCOC(=O)COc1ccc2c(=O)c(-c3ccccc3F)coc2c1C | 77.2% (active) | 94.8%
CC(=O)Oc1c(C(=O)c2ccccc2)sc2ccccc12 | 79.9% (active) | 52.4%
C=CCc1cc(C)ccc1OCCCn1ccnc1 | 92.4% (active) | 97.1%
COc1cccc(OCCNC(=O)c2cc([N+](=O)[O-])cc([N+](=O)[O-])c2)c1 | 98.1% (active) | 95.3%
CCOC(=O)C(C)Sc1ncnc2c1cnn2-c1ccc(F)cc1 (stereo unspecified) | 26.4% (active) | 87.2%
CCc1cc2c(=O)c(-c3ccc(OC)cc3)coc2cc1OCC(=O)OC | 63.7% (active) | 86.9%
COC(=O)COc1ccc(C=C(C#N)c2nc3ccccc3[nH]2)cc1 | 59.4% (active) | 79.9%
Cc1cccc(-n2c(N)cc(=O)nc2SCC(=O)Nc2nc(-c3ccccc3)cs2)c1 | -2.92% (inactive) | -16.5%
COC(=O)COc1ccc2c(-c3ccc(OC)cc3)cc(=O)oc2c1 | 97.7% (active) | 98.3%
c1ccc(CN2CCN(c3nc(-c4ccccc4)nc(-n4ccnc4)n3)CC2)cc1 | 2.46% (inactive) | -9.34%
CCC(C)NCCCOc1ccc(Cl)c2ccccc12 (stereo unspecified) | 97.1% (active) | 89.4%

Compound | inhibition [1] | inhibition [2]
Cc1ccc(-c2nnc(NC(=O)c3ccc([N+](=O)[O-])s3)o2)c(C)c1 | 41.9% (active) | 72.9%
CCOc1cc(CNCc2ccccc2OCc2ccccc2)cc(Cl)c1OCC | 9.66% (inactive) | -13.6%
CCOc1ccc(Nc2nc(-c3ccccn3)cs2)cc1 | 89.5% (active) | 92%
O=C(Oc1cccc2cccnc12)c1ccccc1F | 101% (active) | 101%
CCOC(=O)C(C)Sc1ncc(-c2ccc(Cl)cc2)cn1 (stereo unspecified) | 4.78% (active) | 45.6%
Cc1ccc(-c2nnc(NC(=O)CCOc3ccccc3)o2)c(C)c1 | 61.8% (active) | 78.2%
COC(=O)COc1ccc(NC(=O)c2cccc(C)c2)cc1 | 68.2% (active) | 87.4%
COC(=O)C(CC(C)C)NC(=O)/C=C/c1ccc(Cl)cc1 (stereo unspecified) | 53.1% (active) | 45.8%
Cc1ccc(-c2c[n+](CC(=O)Nc3nc(-c4ccc(F)cc4)cs3)c3n2CCC3)cc1 | 15.8% (inactive) | 14.8%
Cc1ccc2sc(N(CCCn3ccnc3)C(=O)c3ccco3)nc2c1C | 98.6% (active) | 98.1%
NC(CC(=O)c1ccc(Cl)cc1Cl)C(Cl)(Cl)Cl (stereo unspecified) | 99.7% (active) | 99.4%
Cc1oc2c(c1C(=O)Nc1cccc3ccccc13)CCCC2 | 13.4% (inactive) | 21.7%
CCOC(=O)c1cc(CC)sc1NC(=O)c1cc2ccccc2oc1=O | 23.7% (active) | 60.6%
Clc1ccc2c(c1)C1=C(C(c3ccncc3)O2)C(c2ccc(Br)cc2)n2ncnc2N1 (stereo unspecified) | 96% (active) | 93.9%
COC(=O)c1cc(NC(=O)CC23CC4CC(CC(C4)C2)C3)cc(C(=O)OC)c1 | 11.6% (inactive) | -29%
CC1CC(C)CN(C(=O)Nc2ccc(Cl)c(Cl)c2)C1 (stereo unspecified) | 9.98% (inactive) | 2.73%
COC(=O)CSc1ncnc2c1sc1nc3c(cc12)COC(C)(C)C3 | 48.1% (active) | -1.03%
c1ccc2c(NCCc3c[nH]c4ccccc34)c3ccccc3nc2c1 | 27.2% (active) | 59.7%
CCOCCOC(=O)COc1ccc2c(-c3ccccc3)cc(=O)oc2c1 | 64% (active) | 89%
O=C(Nc1nnc(-c2ccc(Br)cc2)o1)c1cc(Cl)sc1Cl | 8.56% (inactive) | 28.1%
Cc1ccc(-c2nnc(NC(=O)c3ccc(Br)s3)o2)c(C)c1 | 83.8% (active) | 75.7%
COc1cccc(-c2csc(N3CCN(C(=O)NC45CC6CC(CC(C6)C4)C5)CC3)n2)c1 | 3.33% (inactive) | -30.6%
